Reference: the supplement of paper PMC12819154, “High-throughput peptide-centric local stability assay extends protein–ligand identification to membrane proteins, tissues and bacteria” (Nature Structural & Molecular Biology, 2025)

Compound: Nc1ncnc2c1ncn2[C@@H]1O[C@H](COP(=O)(O)OP(=O)(O)OP(=O)(O)O)[C@@H](O)[C@H]1O [adenosine 5'-triphosphate]
Assay: log2 fold change of tryptic peptide abundance, ligand vs vehicle (limited proteolysis) (log2 ratio); higher = more trypsin-susceptible (destabilized)
Conditions: ligand concentration: 5 mM; sample: E. coli desalted lysate; replicate design: treated before aliquoting
Method: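 HT-PELSA: desalted E. coli K-12 BW25113 lysate (with 12 mM MgCl2) incubated with 5 mM ATP (pH 7) or water for 30 min at 25 C, then a 4 min trypsin pulse at 22 C. Peptides were quantified by DIA-MS (4 replicates). Value is the peptide log2 fold change (treated/control); negative = stabilized. Scale: negative = ligand-stabilized region.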
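Further: lysate desalted by size exclusion to strip endogenous ATP, peptide intensities built from DIA-NN precursor signals, and peptides missing any value discarded before comparison.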

Chain of UniProt P77300 (P77300 whole entry): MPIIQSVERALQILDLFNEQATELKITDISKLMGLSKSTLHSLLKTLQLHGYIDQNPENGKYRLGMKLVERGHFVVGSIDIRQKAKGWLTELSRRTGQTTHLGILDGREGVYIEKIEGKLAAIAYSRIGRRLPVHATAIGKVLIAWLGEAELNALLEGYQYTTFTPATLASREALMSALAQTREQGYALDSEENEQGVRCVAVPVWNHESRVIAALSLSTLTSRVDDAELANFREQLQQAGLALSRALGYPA
Chain of UniProt P17888 (P17888 whole entry): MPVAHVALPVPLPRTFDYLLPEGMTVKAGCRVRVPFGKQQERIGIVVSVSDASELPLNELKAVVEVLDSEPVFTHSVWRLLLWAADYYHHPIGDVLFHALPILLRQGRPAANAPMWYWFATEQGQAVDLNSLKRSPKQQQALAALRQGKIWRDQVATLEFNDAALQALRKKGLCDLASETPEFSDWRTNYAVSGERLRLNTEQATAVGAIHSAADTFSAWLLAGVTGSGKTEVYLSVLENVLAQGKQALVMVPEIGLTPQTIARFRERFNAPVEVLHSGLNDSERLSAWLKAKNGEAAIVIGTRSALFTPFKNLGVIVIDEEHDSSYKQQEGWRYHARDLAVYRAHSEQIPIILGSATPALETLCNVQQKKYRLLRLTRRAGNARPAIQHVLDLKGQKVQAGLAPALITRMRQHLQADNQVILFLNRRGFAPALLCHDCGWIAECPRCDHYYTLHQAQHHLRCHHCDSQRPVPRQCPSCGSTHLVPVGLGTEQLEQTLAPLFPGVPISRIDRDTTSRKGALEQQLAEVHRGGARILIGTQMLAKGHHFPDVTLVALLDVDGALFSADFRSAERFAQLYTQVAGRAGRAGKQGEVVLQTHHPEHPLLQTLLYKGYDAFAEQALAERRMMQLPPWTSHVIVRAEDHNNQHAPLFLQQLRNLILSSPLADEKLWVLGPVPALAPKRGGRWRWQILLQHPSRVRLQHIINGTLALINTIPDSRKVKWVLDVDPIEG
Chain of UniProt P37751 (P37751 whole entry): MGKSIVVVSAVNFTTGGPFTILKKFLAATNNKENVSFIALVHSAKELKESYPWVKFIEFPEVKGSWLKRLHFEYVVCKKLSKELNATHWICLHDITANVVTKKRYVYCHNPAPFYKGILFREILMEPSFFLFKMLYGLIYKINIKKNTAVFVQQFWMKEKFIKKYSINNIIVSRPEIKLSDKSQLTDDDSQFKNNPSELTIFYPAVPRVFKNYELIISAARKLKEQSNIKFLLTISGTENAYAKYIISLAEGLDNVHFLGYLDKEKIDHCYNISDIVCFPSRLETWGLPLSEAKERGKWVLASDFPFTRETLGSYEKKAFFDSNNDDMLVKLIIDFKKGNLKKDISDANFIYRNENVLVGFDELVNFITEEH
Chain of UniProt P28631 (P28631 whole entry): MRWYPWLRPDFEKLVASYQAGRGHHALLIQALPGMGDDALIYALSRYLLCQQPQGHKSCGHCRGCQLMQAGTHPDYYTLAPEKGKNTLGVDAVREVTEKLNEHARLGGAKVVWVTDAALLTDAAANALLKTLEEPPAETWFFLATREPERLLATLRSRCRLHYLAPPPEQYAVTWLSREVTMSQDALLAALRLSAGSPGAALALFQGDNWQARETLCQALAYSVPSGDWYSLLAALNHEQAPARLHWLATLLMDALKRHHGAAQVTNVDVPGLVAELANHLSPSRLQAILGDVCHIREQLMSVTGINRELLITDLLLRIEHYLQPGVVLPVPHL
Chain of UniProt P27828 (P27828 whole entry): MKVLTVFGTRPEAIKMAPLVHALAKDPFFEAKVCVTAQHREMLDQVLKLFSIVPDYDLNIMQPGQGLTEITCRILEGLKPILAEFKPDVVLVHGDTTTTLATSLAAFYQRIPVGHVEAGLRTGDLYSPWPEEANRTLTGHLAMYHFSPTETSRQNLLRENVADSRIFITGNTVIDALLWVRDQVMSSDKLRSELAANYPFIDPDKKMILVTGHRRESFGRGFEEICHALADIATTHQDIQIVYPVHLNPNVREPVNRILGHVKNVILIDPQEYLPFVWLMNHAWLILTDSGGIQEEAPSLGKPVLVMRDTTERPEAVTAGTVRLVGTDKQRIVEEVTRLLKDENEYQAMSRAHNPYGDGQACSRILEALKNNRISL
Chain of UniProt P0AAC4 (P0AAC4 whole entry): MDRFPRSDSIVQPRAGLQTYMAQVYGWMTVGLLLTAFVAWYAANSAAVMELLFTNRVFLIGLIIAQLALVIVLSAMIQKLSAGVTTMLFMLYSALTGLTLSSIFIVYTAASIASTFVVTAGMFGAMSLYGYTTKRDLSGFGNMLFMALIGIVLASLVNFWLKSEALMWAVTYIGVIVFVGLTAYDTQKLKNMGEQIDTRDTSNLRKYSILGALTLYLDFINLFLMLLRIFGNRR
Chain of UniProt P11880 (P11880 whole entry): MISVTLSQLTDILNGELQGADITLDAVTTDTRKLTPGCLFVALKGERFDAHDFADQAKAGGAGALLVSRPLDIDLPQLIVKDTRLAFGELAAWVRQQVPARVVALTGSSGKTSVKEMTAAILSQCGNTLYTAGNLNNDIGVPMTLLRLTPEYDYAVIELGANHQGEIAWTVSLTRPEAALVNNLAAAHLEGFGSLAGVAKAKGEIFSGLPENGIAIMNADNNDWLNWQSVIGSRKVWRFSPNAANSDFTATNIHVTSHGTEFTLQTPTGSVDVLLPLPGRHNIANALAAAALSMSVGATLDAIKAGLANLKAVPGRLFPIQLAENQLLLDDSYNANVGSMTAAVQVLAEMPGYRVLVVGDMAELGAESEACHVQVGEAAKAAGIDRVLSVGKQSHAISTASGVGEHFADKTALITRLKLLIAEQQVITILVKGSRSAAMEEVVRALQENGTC
Chain of UniProt P15977 (P15977 whole entry): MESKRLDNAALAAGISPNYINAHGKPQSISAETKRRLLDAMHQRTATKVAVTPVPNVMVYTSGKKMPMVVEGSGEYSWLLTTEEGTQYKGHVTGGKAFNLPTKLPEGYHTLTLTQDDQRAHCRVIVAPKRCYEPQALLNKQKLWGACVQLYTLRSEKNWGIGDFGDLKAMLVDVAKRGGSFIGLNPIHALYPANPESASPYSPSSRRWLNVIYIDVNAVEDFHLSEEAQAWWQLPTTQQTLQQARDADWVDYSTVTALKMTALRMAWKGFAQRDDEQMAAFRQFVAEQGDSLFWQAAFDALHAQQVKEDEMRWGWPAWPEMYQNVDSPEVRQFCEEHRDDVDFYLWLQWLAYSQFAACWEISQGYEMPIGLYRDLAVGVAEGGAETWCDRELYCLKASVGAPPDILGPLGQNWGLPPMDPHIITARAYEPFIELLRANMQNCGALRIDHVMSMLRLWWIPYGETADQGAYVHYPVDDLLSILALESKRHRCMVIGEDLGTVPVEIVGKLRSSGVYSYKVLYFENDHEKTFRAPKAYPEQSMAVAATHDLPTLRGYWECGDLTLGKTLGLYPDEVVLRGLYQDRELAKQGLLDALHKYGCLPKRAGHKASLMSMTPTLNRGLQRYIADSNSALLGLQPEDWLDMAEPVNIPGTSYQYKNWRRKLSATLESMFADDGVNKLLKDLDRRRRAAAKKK
Chain of UniProt P0AAS7 (P0AAS7 whole entry): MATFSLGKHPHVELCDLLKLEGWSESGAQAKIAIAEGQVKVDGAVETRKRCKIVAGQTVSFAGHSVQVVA
Chain of UniProt P06149 (P06149 whole entry): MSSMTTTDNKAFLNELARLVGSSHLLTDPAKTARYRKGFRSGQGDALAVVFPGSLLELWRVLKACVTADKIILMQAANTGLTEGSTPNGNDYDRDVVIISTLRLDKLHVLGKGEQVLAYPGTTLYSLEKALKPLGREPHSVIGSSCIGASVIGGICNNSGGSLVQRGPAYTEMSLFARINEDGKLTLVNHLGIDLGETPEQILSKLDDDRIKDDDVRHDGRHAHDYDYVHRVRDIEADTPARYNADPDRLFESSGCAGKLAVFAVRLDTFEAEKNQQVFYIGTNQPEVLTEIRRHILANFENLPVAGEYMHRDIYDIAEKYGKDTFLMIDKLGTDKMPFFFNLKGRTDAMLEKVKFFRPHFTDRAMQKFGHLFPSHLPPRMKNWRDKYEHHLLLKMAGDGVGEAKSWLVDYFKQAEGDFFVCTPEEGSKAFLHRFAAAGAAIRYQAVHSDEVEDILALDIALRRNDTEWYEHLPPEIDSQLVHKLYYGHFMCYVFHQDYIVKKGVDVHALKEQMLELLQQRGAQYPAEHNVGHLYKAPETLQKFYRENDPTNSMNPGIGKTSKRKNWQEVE
Chain of UniProt P45799 (P45799 whole entry): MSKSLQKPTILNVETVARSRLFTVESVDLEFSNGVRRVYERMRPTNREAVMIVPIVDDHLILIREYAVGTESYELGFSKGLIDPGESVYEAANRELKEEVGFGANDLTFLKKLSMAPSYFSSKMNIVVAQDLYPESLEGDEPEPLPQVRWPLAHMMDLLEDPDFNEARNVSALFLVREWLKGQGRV

Target	log2 fold change
UniProt P0AAC4 (peptide sequence: SDSIVQPR, peptide start residue: 7)	-0.368
UniProt P17888 (peptide sequence: TNYAVSGER, peptide start residue: 188)	-1.98
UniProt P27828 (peptide sequence: DTTERPEAVTAGTVR, peptide start residue: 309)	-0.6
UniProt P45799 (peptide sequence: SLQKPTILNVETVAR, peptide start residue: 4)	-1.1
UniProt P06149 (peptide sequence: VRDIEADTPAR, peptide start residue: 232)	-1.35
UniProt P77300 (peptide sequence: STLHSLLK, peptide start residue: 38)	-0.881
UniProt P28631 (peptide sequence: YLLCQQPQGHK, peptide start residue: 47)	-0.546
UniProt P15977 (peptide sequence: RKLSATLESMFADDGVNK, peptide start residue: 661)	-0.78
UniProt P37751 (peptide sequence: SQLTDDDSQFK, peptide start residue: 183)	-0.401
MurF (peptide sequence: VVALTGSSGK, peptide start residue: 102) (UniProt P11880)	-1.5
UniProt P0AAS7 (peptide sequence: LEGWSESGAQAK, peptide start residue: 20)	-0.938
